Out of some 310,000 compounds screened, about 18,000 (5.8%) were called active. Inconclusive results (about 22%) are left out. Calls come from the whole dose curve; as a rule, active = well fitted inhibition curve with a large enough effect; inconclusive = small, poorly fitted or top-dose-only effect, or another doubt; inactive = no such curve, though single readings can be large or run the other way. Many of the other results were omitted from the sample, so actives are more common in it than they were.
Assay: Primary qHTS for delayed death inhibitors of the malarial parasite plastid, 48 hour incubation
Settings: P. falciparum luciferase growth in erythrocytes; series mostly up to 28.7 µM; activity change, negative = inhibition: at the top concentration
How it was run: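 Here the parasites carry a stable luciferase gene and grow inside erythrocytes in Albumax-based RPMI medium with compound for one erythrocytic cycle. Activity is scored as loss of luminescent signal.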
% is set by controls: 0 for no effect and ±100 for the full control effect; potency is the fitted concentration of half-maximal effect.

SMILES | activity change, negative = inhibition | Potency
COc1cccc(CNC(=O)COC(=O)CN2C(=O)NC3(CCCCC3C)C2=O)c1 (configuration not stated) | 4.63% (inactive) | –
O=C(Cc1ccsc1)N1CCN(S(=O)(=O)c2cc(C(F)(F)F)cc(C(F)(F)F)c2)CC1 | -3.54% (inactive) | –
COc1ccc2nc(/N=C(\N)NC(=O)Nc3ccccc3)nc(C)c2c1 | – | 1.85 µM (active)
O=C(OCC(=O)N1CCc2ccccc21)C1CCCN1S(=O)(=O)c1ccc(Cl)cc1 (configuration not stated) | -19.4% (inactive) | –
COc1ccc(Cl)cc1NC(=O)COc1ccc2c(c1)OCO2 | -15.4% (inactive) | –
COc1ccc(CCN2CC(C(=O)NCCN3CCNC3=O)CCC2=O)cc1 (configuration not stated) | 29% (inactive) | –
O=C(NNC(=O)C(O)c1ccccc1)NC1CCCCC1 (configuration not stated) | 25.1% (inactive) | –
Cc1ccc(Nc2nnc(SCC(=O)c3cc4ccccc4o3)s2)cc1C | 67.4% (inactive) | –
O=C(Nc1cccc(F)c1)c1ccc(S(=O)(=O)N2CCCC2)cc1 | -26.6% (inactive) | –
OCC1(Cc2ccccc2C(F)(F)F)CCN(Cc2cccc3cnccc23)CC1 | – | 11.7 µM (active)
c1ccc(-c2cnc(CN3CCN(c4ccccc4)CC3)o2)cc1 | 44.5% (inactive) | –
Cc1nn(Cc2ccccc2)c(C)c1NS(=O)(=O)c1ccccc1 | 8.53% (inactive) | –
COc1ccccc1NC(=O)CCN1CCN(c2ccc(Cl)cc2)CC1 | -1.28% (inactive) | –
Cc1ccccc1CSCCNC(=O)c1ccc(Cl)c(S(=O)(=O)N2CCOCC2)c1 | – | 11.7 µM (active)
COc1ccc(-c2nnc(SC(C)C(=O)NC3CC3)o2)cc1 (configuration not stated) | – | 10.4 µM (active)
CN1CCN(CCNC(=O)Nc2ccccc2[N+](=O)[O-])CC1 | -5.7% [at 0.00184 µM] (inactive) | –
CCOC(=O)CNC(=O)N1c2ccccc2Sc2ccccc21 | 1.41% (inactive) | –
O=C(CSc1nnc(-c2cccs2)n1-c1ccccc1)N1CCN(C(=O)c2ccco2)CC1 | -13.2% (inactive) | –
CCN(CC)c1ccc(C2C3CCCCC3(O)CCN2CC(=O)Nc2ccccc2)cc1 (configuration not stated) | 0% (inactive) | –

SMILES | activity change, negative = inhibition | Potency
CNC(=O)CN1C(=O)NC(c2ccccc2)(c2ccccc2)C1=O | 19% (inactive) | –
CCCC(=O)N1CCC(CCC(=O)NC2CC2)CC1 | 40.2% (inactive) | –
COc1ccc2nc(C)cc(Nc3cccc(C(=O)O)c3)c2c1 | 30% (inactive) | –
O=C(NCCN1CCCC(O)C1)c1cc(COc2c(F)cccc2F)on1 (configuration not stated) | 15% (inactive) | –
CCN1CCN(c2nc(Nc3cc(OC)ccc3OC)nc(Nc3cc(OC)ccc3OC)n2)CC1 | – | 9.28 µM (active)
O=C(NCc1ccco1)c1cc(-c2cccnc2)nc2ccc(Cl)cc12 | – | 10.4 µM (active)
O=C(Nc1ccc(C2CC2(Cl)Cl)cc1)c1cccc([N+](=O)[O-])c1 (configuration not stated) | -0.243% (inactive) | –
O=S(=O)(c1ccc(F)cc1)N1CCN(C(=S)NCc2ccco2)CC1 | – | 1.47 µM (active)
NC(=O)C1CCN(C(=O)c2cn(-c3ccccc3)nc2-c2cccnc2)CC1 | 20.7% (inactive) | –
C/C(=N\Nc1nncc2ccccc12)c1ccc(Cl)c([N+](=O)[O-])c1 | 50.4% (inactive) | –
Cc1ccc(C)c(NC(=O)COC(=O)CSc2ccccc2)c1 | -2.8% (inactive) | –
CCOC(=O)C1CCN(C(=O)c2oc3ccc(S(=O)(=O)N4CCCCCC4)cc3c2C)CC1 | – | 11.7 µM (active)
COc1ccc(NC(=O)C2=CC(c3ccc(OC)c(OC)c3)=NS(=O)(=O)N2C)cc1 | – | 14.7 µM (active)
CC(C)[C@@H]1COC(c2cccc(C3=N[C@H](C(C)C)CO3)c2)=N1 | 65.1% (inactive) | –
CC(OC(=O)CN1C(=O)c2ccccc2C1=O)C(=O)c1ccccc1 (configuration not stated) | -17.5% (inactive) | –
COc1ccc(C(=O)CN2C(=O)NC3(CCc4ccccc43)C2=O)c(OC)c1 (configuration not stated) | 10.4% (inactive) | –
O=C(NCc1ccccc1Cl)C1CCCN1S(=O)(=O)c1ccc(F)cc1 (configuration not stated) | -18.1% (inactive) | –
Cc1ccc(CNC(=O)C(=O)c2cn(CC(=O)N3CCOCC3)c3ccccc23)cc1 | 47.3% (inactive) | –
CSc1ccc(CCNC(=O)CS(=O)(=O)Cc2nc(-c3ccccc3F)oc2C)cc1 | 4.97% (inactive) | –

SMILES | activity change, negative = inhibition | Potency
CN1CCN(C(CNS(=O)(=O)c2cccs2)c2cccnc2)CC1 (configuration not stated) | 22.3% (inactive) | –
O=Cc1cn(-c2ccccc2)nc1-c1ccccn1 | 21.5% (inactive) | –
O=[N+]([O-])c1ccc(N=Cc2c(O)ccc3ccccc23)cc1 | 15.8% (inactive) | –
CCOCC(=O)Nc1ncc(S(=O)(=O)c2ccc([N+](=O)[O-])cc2)s1 | -20.2% (inactive) | –
COc1cc(/C=C/C(=O)N2c3ccccc3Sc3ccc(C(F)(F)F)cc32)cc(OC)c1OC | -26.5% (inactive) | –
CS(=O)(=O)N(CC(=O)N1CCN(Cc2ccc3c(c2)OCO3)CC1)c1ccc2c(c1)OCO2 | -6.02% (inactive) | –
CC(C)C(c1nnnn1C1CCCC1)N1CCN(c2ccccc2F)CC1 (configuration not stated) | 8.47% (inactive) | –
O=C(NC(Cc1ccccc1)C(=O)N1CCCC(C(F)(F)F)C1)c1ccccc1 (configuration not stated) | -0.11% (inactive) | –
CCSc1nc2sc3c(c2c(=O)[nH]1)CC(C)(C)OC3 | -4.53% (inactive) | –
O=C(CCCn1c(=O)[nH]c2cc(Cl)ccc2c1=O)NCCN1CCN(c2ccccc2)CC1 | 6.68% (inactive) | –
Cc1c(C(=O)NC2CCCCC2)oc2ccccc12 | 71.4% (inactive) | –
Cc1cccc(NC(=O)C(C)SCc2ccccc2)c1 (configuration not stated) | 16.4% (inactive) | –
CC(OC(=O)CN1C(=O)C2CCCCC2C1=O)C(=O)Nc1ncc(Cl)cc1Cl (configuration not stated) | -0.453% (inactive) | –
O=S(=O)(NC1CCCCC1N1CCCCC1)c1ccc(Cl)cc1 (configuration not stated) | 16.4% (inactive) | –
Cc1ccc(N=C2SCCCN2C(=O)c2cccc(N3C(=O)CCC3=O)c2)cc1Cl | 0.551% (inactive) | –
COCCN1C=C2C(=O)C(C)(OC(=O)C3CCCC3)C(=O)C=C2C=C1c1ccsc1 (configuration not stated) | 33.1% (inactive) | –
COc1ccc(NC(=O)C2=C(C)NC(=O)NC2c2ccccc2[N+](=O)[O-])cc1 (configuration not stated) | -0.334% (inactive) | –
COc1ccc(Cl)cc1NC(=O)c1cccc(N2C(=O)C3CC=CCC3C2=O)c1 (configuration not stated) | 20.4% (inactive) | –
Cc1cc(C)cc(OCC(=O)NCc2cc(C)nc3ccccc23)c1 | -3.96% (inactive) | –

Reference: PubChem BioAssay AID504832 (National Center for Advancing Translational Sciences (NCATS), 2011)
